PAFAH2 inh: PAFAH2 enzyme inhibitors, primary screen, biochemical, fluorescence polarization, human; Platelet-activating factor acetylhydrolase 2, cytoplasmic (Homo sapiens), Q99487; 0.99% of 340,000 active; inhibition, % at 3.39 µM; AID 492956, 2010; recombinant PAFAH2, FP-rhodamine activity probe;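 active = inhibition above the mean over all tested compounds plus 3 SD, cut at about 30% in these data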;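 also: inhibitors block probe labeling of enzyme so polarization drops; 0% = enzyme with DMSO and 100% = wells lacking PAFAH2 protein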
PAFAH1B2 FP inh: PAFAH1B2 enzyme inhibitors, primary screen, biochemical, fluorescence polarization, human | inhibition, % at 3.39 µM | AID 492953, 2010 | recombinant PAFAH1B2, FP-rhodamine activity probe | 1.2% of 340,000 active;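 active = inhibition above the mean of all tested compounds plus 3 SD, cut at about 24% in these data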;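 also: 0% = enzyme with DMSO and 100% = wells lacking PAFAH1B2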
PP1 counter: PP1-alpha phosphatase inhibitors, primary screen, counter-screen for PP5 inhibitor project, biochemical, fluorescence, OMFP substrate, single point; Serine/threonine-protein phosphatase PP1-alpha catalytic subunit (Homo sapiens), P62136; inhibition, % at 6.7 µM; purified PP1alpha; 0.9% of 320,000 active;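 active = inhibition above the mean inhibition of all tested compounds plus 3 SD, computed separately for each screening campaign, cut at about 15% in these data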
PP5 inh: PP5 phosphatase inhibitors, primary screen, biochemical, fluorescence. purified PP5c, OMFP substrate fluorescence. inhibition, % at 6.7 µM. Serine/threonine-protein phosphatase 5 (Homo sapiens), P53041. AID 1987, 2009. 0.18% of 320,000 active;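 active = inhibition above the campaign's mean inhibition across all tested compounds plus 3 SD, cut at about 9.5% in these data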;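 also: 0% = DMSO only and 100% = 100 µM cantharidin control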
Target sequence (P53041 whole entry, looked up): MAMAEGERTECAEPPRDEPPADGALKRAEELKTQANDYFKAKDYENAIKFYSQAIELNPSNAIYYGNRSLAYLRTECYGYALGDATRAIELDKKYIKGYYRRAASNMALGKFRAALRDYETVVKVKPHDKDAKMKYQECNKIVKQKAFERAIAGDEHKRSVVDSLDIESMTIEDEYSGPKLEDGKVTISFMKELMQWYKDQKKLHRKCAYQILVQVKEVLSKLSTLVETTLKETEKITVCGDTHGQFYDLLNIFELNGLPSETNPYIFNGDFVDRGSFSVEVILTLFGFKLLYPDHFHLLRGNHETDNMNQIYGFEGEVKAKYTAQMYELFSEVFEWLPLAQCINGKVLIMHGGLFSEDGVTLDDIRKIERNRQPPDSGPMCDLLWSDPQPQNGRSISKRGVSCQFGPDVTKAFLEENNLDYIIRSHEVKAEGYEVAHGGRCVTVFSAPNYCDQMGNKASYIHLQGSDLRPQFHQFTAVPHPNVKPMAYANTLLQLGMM
PAFAH1B3 FP inh: PAFAH1B3 enzyme inhibitors, primary screen, biochemical, fluorescence polarization, human. Platelet-activating factor acetylhydrolase IB subunit alpha1 (Homo sapiens), Q15102. recombinant PAFAH1B3, FP-rhodamine probe. inhibition, % at 3.39 µM. 0.28% of 340,000 active. AID 492972, 2010;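 active = inhibition above the screen-wide average of all tested compounds plus 3 SD, cut at about 25% in these data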;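 also: 0% = enzyme with DMSO only and 100% = wells lacking PAFAH1B3 protein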
pPAFAH FP inh: pPAFAH enzyme inhibitors, primary screen, biochemical, fluorescence polarization, human; inhibition, % at 3.39 µM; recombinant pPAFAH, FP-rhodamine probe fluorescence polarization; 1.5% of 330,000 active; Platelet-activating factor acetylhydrolase (Homo sapiens), Q13093;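 active = inhibition above the mean inhibition across the screen plus 3 SD, cut at about 25% in these data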;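 also: inhibitors block binding of the rhodamine activity-based probe so polarization drops; 0% = enzyme with DMSO and 100% = wells lacking pPAFAH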
* = called active by the depositor; / = no result given. Sampled rows, rich in hits. Any-hit rate of the full collection: about 3.4%.

SMILES	PAFAH2 inh	PAFAH1B2 FP inh	PP1 counter	PP5 inh	PAFAH1B3 FP inh	pPAFAH FP inh
Cc1ccccc1Cc1c(C)nc2c(C(=O)NCc3ccco3)cnn2c1C	-2	-2	-1	3	-7	27*
N#C/C(=C\c1ccc(-c2ccccc2[N+](=O)[O-])o1)C(=O)Nc1nc(-c2cccs2)cs1	22	4	16*	2	16	30*
COc1ccc(C(=O)OCC(=O)NC(=O)NC2CCCC2)c(OC)c1	25	1	1	2	5	3
Cc1ccc(C(=O)O)cc1-c1ccc(/C=C2/NC(=O)N(c3ccccc3)C2=O)o1	20	9	1	0	12	29*
CC(=O)N1CCN(c2ccc(OC[C@H]3CO[C@](Cn4ccnc4)(c4ccc(Cl)cc4Cl)O3)cc2)CC1	4	-1	0	5	10	26*
O=c1cc(-c2ccc(O)cc2)oc2c1ccc1ccccc12	3	-5	4	2	-6	0
Cc1cc(-c2csc(N)n2)c(C)n1-c1ccc(Cl)c(Cl)c1	-2	3	17*	-3	4	10
Cc1onc(-c2ccccc2Cl)c1C(=O)Oc1cc(N)n(S(=O)(=O)c2ccc(F)cc2)n1	4	36*	5	2	11	6
COc1ccccc1-c1nnc(-c2ccc(C)cc2)o1	8	-1	1	1	-5	3
CCc1ccccc1NC(=O)c1ccc(NS(C)(=O)=O)cc1	/	/	-5	2	/	5
Cc1ccc2nc(SCC(=O)Nc3ccc(F)cc3F)nc(=O)n2c1	-1	10	-2	-2	2	0
CN(C)c1ccc(-c2nn3c(-c4ccccc4Cl)nnc3s2)cc1	10	2	16*	2	7	15
C=CCSc1nnc2c(n1)OC(c1ccco1)Nc1ccccc1-2 (stereo not drawn)	16	6	-1	-1	9	8
O=C(O)C1CC=CCC1C(=O)N1CCN(c2nc(-c3ccccc3Cl)c3cc(Br)ccc3n2)CC1 (stereo not drawn)	5	0	17*	0	3	12
Nc1nc(Nc2cccc(F)c2)nc(N2CCOCC2)c1[N+](=O)[O-]	2	-2	-1	3	5	-5
O=C1NCCOC(=O)[C@@H](Cc2ccc(F)cc2)C/C=C\C[C@@H]1CC(=O)N(CCO)Cc1ccccc1	-1	26*	/	/	1	4
O=C1CC(c2ccco2)Cc2nc(Nc3nc(-c4ccccc4)c4ccccc4n3)ncc21 (stereo not drawn)	-10	-1	26*	0	-4	0
O=C(O)c1ccc(CNC(=O)C23CC4CC(CC(C4)C2)C3)cc1	-8	29*	-3	1	9	2
COc1ccc(-c2csc(NC(=O)CN3C(=O)C4CC=CCC4C3=O)n2)cc1 (stereo not drawn)	-3	-4	-3	4	5	4
CCOc1ccc(CNC(=O)CCC(=O)N2Cc3cccc(OC)c3Oc3ncccc32)cc1	7	2	-2	-2	-1	4
O=C(O)C(c1ccccc1)N1C(=O)/C(=C\c2ccc(O)c(O)c2)SC1=S (stereo not drawn)	-11	-80	2	3	0	30*
O=C1NC(=Nc2cccc(O)c2)S/C1=C\c1cccc([N+](=O)[O-])c1	4	9	17*	1	9	23
CNc1ccc(Br)cc(C(=O)/C=C/c2cccc(OC)c2OC)c1=O	13	5	9	-1	6	20
O=C(Cc1ccc(Cl)cc1)Nc1ccc(S(=O)(=O)Nc2cnc3ccccc3n2)cc1	-1	20	4	4	6	31*
Cc1ccc(CS(=O)(=O)CCC(=O)NCCc2ccccc2)cc1	3	7	-1	2	1	25*
SMILES	PAFAH2 inh	PAFAH1B2 FP inh	PP1 counter	PP5 inh	PAFAH1B3 FP inh	pPAFAH FP inh
Cc1ccc(NC(=O)COC(=O)CCC2CCCC2)cc1S(=O)(=O)N1CCOCC1	32*	4	/	/	0	33*
CC(C)(C)OC(=O)NCCCC1=CC2=CC(=O)C(C)(OC(=O)C3CCCC3)C(=O)C2=CO1 (stereo not drawn)	/	/	9	3	/	41*
COC(=O)c1ccc(C(=O)N2CCCC(Nc3ccc(C(C)C)cc3)C2)cc1 (stereo not drawn)	0	15	-8	5	7	12
N=C1/C(=C\c2coc3ccc(O)cc3c2=O)C(=O)N=C2SC=CN12	-6	-2	1	-4	-2	26*
O=C(COc1ccccc1[N+](=O)[O-])N/N=C/c1cccs1	4	1	-5	-2	2	-1
Cc1nn(Cc2ccc(F)cc2)c(C)c1NC(=O)c1cc(-c2ccc3c(c2)OCO3)on1	-9	-4	-2	-1	-7	-3
COc1cccc(NC(=O)CCC2CCN(C(=O)c3cncs3)CC2)c1	-2	10	-7	5	-1	-6
O=C(CC1CCCC1)N1CCCC(Nc2ccc(F)cc2)C1 (stereo not drawn)	3	16	4	4	7	-1
O=C(Nc1ccc(Cl)cc1Cl)C1=Cc2ccccc2OC1	-2	0	4	0	-9	-3
O=C(Nc1ccc2c(c1)CCCN2C(=O)c1cccs1)c1cccc(F)c1	-4	3	-2	2	7	-11
CCOC(=O)c1ccc(NC(C)=O)c([N+](=O)[O-])c1	3	4	-1	0	2	4
CC(=O)N1CCN(C(=O)c2ccc(S(=O)(=O)Nc3ccccc3C)cc2)CC1	-2	2	-6	0	1	17
CCOc1ccc(C(=O)N/N=C(/C)C2C(=O)c3ccccc3C2=O)cc1	0	-3	-4	1	10	4
O=C(OCC(=O)N1CCCCC1)c1cccc(NS(=O)(=O)c2ccccc2)c1	6	2	1	-1	6	4
COc1ccccc1NC(=O)c1ccc(NC(=O)COC(=O)c2ccc(O)cc2)cc1	50*	-4	-4	-1	2	26*
CC(C)C(=O)Nc1ccc(Sc2ccc(F)cc2)cc1	2	16	-3	4	2	8
OCCCNc1ncnc2c1[nH]c1ccccc12	-2	7	-2	2	5	0
COc1ccc(CNC(=O)C(=O)NCCC2CCCCN2S(=O)(=O)c2cccs2)cc1 (stereo not drawn)	-2	25*	-2	-2	-1	2
COc1cccc(C2=NN(C(C)=O)C(c3cccs3)C2)c1 (stereo not drawn)	4	6	4	1	0	-1
CCn1c(Cc2ccccc2)nnc1SCC(=O)N1CCCCC1	-7	-2	-1	0	9	2

Screens (PubChem BioAssay)
